PubChem BioAssay (NCATS)
Where “and” joins values, the source holds several entries; their conditions need not be identical. Equal values may be shown once. Records with an inconclusive call do not appear. The list shows a part of the results. Calls of active or inactive are those of the source. Unless noted, calls come from the whole dose curve; as a rule, active = well fitted curve in either direction with a large enough effect (not every such curve was filed as active); inconclusive = small, poorly fitted or top-dose-only effect, or another doubt; inactive = flat fitted curve, though single readings scatter.

Legend:
[1] = biological target: Lysosomal acid glucosylceramidase (Homo sapiens) (UniProt P04062); experiment: Glucocerebrosidase-p2 (AID 348; in the data active = potency below about 10 µM; note: potency is the fitted concentration of half-maximal effect); conditions: purified GBA, blue fluorogenic substrate, 40 min
Sequence of Lysosomal acid glucosylceramidase (Homo sapiens) (P04062 whole entry, looked up): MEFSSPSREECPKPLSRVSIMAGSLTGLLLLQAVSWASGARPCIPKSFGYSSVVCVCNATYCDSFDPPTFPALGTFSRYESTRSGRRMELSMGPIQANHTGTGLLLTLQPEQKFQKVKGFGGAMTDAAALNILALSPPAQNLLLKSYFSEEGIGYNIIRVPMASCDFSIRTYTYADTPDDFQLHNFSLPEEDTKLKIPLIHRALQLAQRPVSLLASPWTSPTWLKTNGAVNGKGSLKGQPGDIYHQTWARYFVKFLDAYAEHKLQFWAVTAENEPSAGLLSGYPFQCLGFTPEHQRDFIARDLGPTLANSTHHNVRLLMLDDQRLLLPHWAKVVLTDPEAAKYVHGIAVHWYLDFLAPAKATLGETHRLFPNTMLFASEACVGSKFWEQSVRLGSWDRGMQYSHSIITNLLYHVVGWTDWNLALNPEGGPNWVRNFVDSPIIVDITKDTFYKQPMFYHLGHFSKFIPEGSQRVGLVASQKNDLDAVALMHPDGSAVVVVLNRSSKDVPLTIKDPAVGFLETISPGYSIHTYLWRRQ
Outline: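 Compounds titrated from 0.6 nM upwards against 0.2 nM enzyme in pH 5.9 citric acid/KH2PO4, taurocholate, tween-20; blue fluorogenic substrate 80 uM, 40 min room temperature, stopped and read Ex 365/Em 440 for AC50.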

[2] = AP1 Signaling Pathway (AID 357); conditions: ME-180 AP-1-bla reporter, EGF-induced, beta-lactamase ratio, 5 h; note: % is set by controls: 0 for no effect and ±100 for the full control effect
Outline: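 AP-1-bla ME-180 cells with beta-lactamase reporter under AP-1 response element, stimulated with EC50 EGF; compounds titrated, 5 hours at 37 degrees Celsius. CCF4 read at 460/530 nm ratio; positive and negative modulators judged by AC50.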

[3] = biological target: Cytochrome P450 1A2 (Homo sapiens) (UniProt P05177); experiment: p450-cyp1a2 (AID 410; calls by dose curve; note: potency is the fitted concentration of half-maximal effect;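 for activity change, negative = inhibition: -100% = full effect of reference inhibitor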); conditions: recombinant CYP1A2, luciferin-ME demethylation, luminescence; series mostly up to 11.4 µM
Sequence of Cytochrome P450 1A2 (Homo sapiens) (P05177 whole entry, looked up): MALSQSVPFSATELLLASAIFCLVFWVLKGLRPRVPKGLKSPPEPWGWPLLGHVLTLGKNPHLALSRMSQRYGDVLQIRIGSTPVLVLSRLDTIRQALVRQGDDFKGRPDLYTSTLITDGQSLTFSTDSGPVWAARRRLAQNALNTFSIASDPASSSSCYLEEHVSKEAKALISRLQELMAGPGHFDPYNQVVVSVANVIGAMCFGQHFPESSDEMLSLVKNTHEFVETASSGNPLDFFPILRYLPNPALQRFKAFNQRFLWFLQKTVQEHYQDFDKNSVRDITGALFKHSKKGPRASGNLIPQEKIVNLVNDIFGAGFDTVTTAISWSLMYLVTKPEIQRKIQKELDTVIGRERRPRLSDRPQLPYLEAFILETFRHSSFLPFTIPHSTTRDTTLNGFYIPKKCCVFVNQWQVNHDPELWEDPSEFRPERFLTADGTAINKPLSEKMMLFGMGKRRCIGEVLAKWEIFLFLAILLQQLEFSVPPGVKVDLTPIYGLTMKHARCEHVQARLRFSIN
Outline: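 Luminescent readout of luciferin formed from Luciferin-ME by human CYP1A2; data normalized against complete inhibition by 57 uM furafylline. Enzyme 20nM, substrate 100uM at Km, 100mM KPO4 buffer, 60 min reaction at room temperature.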

[4] = NFAT Signaling Pathway (AID 444); conditions: Jurkat NFAT-bla M1, carbachol, beta-lactamase ratio, 5 h;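 note: carbachol stimulus at about its EC50 of 1 µM final; % is set by controls: 0 for no effect and ±100 for the full control effect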
Outline: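 Jurkat cells with NFAT-driven β-lactamase reporter and co-expressed M1 receptor, stimulated with carbachol (final 1 uM, ~EC50), compound titration, 5 h at 37 °C. CCF4 loaded 1 h at RT; 460/530 nm ratio gave %activity and AC50.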

[5] = Stat Signaling Pathway (AID 446); conditions: ME-180 (cervical carcinoma) SIE beta-lactamase reporter, IL-6 stimulated, 5 h;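 note: ME-180 cervical cancer cells given 40 pM IL-6 alongside compound; SIE-controlled beta-lactamase reporter measured as 460/530 nm FRET emission ratio; % is set by controls: 0 for no effect and ±100 for the full control effect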
Outline: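 IL-6/STAT signaling read in ME-180 cells via an SIE beta-lactamase reporter. Stimulus was 40 pM IL-6 (its AC50) for 5 hrs, so both activation and inhibition register.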

[6] = biological target: Glucocorticoid receptor (Homo sapiens) (UniProt P04150); experiment: GR-GFP Redistribution (AID 450;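 active = compounds whose dose series gives a full or clear partial fitted curve of increased nuclear translocation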; note: potency is the fitted concentration of half-maximal effect); conditions: U2OS GR-GFP nuclear translocation, laser cytometry, 2 h
Sequence of Glucocorticoid receptor (Homo sapiens) (P04150 whole entry, looked up, the tested form may be a part): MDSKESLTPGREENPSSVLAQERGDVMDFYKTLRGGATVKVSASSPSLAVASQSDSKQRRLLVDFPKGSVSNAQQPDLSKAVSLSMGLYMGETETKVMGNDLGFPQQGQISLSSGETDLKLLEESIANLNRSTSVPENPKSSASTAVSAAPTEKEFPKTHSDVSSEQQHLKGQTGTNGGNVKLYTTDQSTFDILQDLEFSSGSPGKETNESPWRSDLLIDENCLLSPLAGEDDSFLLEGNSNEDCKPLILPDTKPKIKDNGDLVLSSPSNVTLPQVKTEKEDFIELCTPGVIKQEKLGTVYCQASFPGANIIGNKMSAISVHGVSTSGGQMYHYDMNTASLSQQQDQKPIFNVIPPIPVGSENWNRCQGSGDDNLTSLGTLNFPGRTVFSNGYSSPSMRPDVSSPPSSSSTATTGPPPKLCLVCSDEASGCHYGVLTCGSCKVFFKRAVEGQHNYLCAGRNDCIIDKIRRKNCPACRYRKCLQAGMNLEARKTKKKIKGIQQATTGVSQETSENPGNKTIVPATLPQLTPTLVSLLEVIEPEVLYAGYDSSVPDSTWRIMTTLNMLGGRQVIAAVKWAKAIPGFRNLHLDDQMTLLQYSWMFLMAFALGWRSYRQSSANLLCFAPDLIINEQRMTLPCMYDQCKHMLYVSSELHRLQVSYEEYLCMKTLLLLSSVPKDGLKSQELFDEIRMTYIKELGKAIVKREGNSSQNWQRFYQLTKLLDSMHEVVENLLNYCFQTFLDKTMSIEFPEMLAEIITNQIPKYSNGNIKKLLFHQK

[7] = biological target: Glucocorticoid receptor (Homo sapiens) (UniProt P04150); experiment: GR-EFC Redistribution (AID 451; calls by dose curve; note: potency is the fitted concentration of half-maximal effect); conditions: CHO-K1 GR-EFC translocation, beta-gal luminescence, 2 h
Outline: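 CHO-K1 cells expressing nuclear EA and GR-ED fragments of b-gal; compounds titrated up to 46 uM final, 2 h at 37 C. GR nuclear translocation read as complemented b-gal luminescence after 1 h RT detection.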

[8] = biological target: Mitogen-activated protein kinase 10 (Mus musculus) (UniProt Q61831); experiment: JNK3 AlphaScreen Assay (AID 530); conditions: JNK3 lysate, c-Jun phosphorylation; series mostly up to 11.4 µM;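 note: kinase came from lysate of stimulated human HepG2 cells; signal reports phosphorylation of biotinylated GST-cJun 1-79 at Ser73 with 10 µM ATP; % is set by controls: 0 for no effect and ±100 for the full control effect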
Outline: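 Pre-activated (IL-1β/TNFα) JNK3 in HepG2 lysates phosphorylates biotin-GST-cJun(1-79), 10 uM ATP; anti-phospho-cJun(Ser73) AlphaScreen read at room temperature, pH 7.6 Tris buffer. Compounds pre-incubated 15 min as titrations.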

[9] = biological target: 3',5'-cyclic-AMP phosphodiesterase 4B (Homo sapiens) (UniProt Q07343); experiment: qHTS Assay for Inhibitors of PDE-IV (AID 607; active = well fitted activation curve with a large enough effect in the main read-out, with a control signal flat, not every such curve was filed as active; note: % of control where 0% means no effect); conditions: HEK293 ACTOne CNG channel cells, membrane potential fluorescence; series mostly up to 22.9 µM
Sequence of 3',5'-cyclic-AMP phosphodiesterase 4B (Homo sapiens) (Q07343 whole entry, looked up): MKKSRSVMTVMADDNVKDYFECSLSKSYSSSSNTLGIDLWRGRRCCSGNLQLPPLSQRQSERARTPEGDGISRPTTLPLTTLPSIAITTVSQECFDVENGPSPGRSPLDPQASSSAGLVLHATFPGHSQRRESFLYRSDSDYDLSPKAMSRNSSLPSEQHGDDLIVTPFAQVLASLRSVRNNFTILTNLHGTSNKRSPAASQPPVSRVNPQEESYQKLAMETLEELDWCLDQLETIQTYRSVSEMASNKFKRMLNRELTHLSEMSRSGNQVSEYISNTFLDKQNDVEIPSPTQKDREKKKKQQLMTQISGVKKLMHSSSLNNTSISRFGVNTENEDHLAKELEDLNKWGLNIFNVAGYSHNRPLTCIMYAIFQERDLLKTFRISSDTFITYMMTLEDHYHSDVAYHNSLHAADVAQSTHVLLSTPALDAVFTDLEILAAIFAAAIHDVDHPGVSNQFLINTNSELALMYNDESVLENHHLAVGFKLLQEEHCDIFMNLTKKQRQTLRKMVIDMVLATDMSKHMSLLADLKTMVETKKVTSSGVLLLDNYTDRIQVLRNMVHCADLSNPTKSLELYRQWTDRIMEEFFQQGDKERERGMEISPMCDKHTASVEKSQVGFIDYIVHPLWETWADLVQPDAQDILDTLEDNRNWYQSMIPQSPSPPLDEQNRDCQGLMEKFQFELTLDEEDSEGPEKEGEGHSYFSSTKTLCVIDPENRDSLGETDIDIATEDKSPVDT
Outline: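 Live HEK293 cells with a modified cyclic nucleotide-gated (CNG) channel report intracellular cAMP via membrane-potential dye fluorescence (ex 535/em 590 nm). Endogenous PDE-IV was targeted. Compounds were tested at up to 22.9 uM final; RO 20-1724 100 uM served as control.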

[10] = biological target: Fructose-bisphosphate aldolase A (Oryctolagus cuniculus) (UniProt P00883); experiment: qHTS Assay for Inhibitors of Fructose-1,6-bisphosphate Aldolase from Giardia Lamblia: Rabbit FBPA Selectivity (AID 2794; active = well fitted inhibition curve with a large enough effect; note: % is set by controls: 0 for no effect and ±100 for the full control effect; nearly all actives have a fitted effect of over 60% in size); conditions: Rabbit muscle FBPA enzyme inhibition, selectivity counter-screen; series mostly up to 57.5 µM
Sequence of Fructose-bisphosphate aldolase A (Oryctolagus cuniculus) (P00883 whole entry, looked up): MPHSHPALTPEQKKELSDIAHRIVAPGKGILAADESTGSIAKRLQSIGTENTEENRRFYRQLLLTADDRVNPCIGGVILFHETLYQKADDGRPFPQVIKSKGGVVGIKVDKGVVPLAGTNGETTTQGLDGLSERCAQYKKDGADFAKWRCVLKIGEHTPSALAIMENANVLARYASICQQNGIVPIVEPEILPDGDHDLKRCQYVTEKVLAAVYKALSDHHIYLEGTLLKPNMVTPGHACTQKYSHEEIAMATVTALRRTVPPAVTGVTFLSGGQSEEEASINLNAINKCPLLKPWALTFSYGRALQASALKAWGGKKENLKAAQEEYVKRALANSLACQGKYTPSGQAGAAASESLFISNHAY
Outline: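 Titrations up to 57.5 uM (final) were pin-transferred onto the coupling enzyme mix and held 10 min at room temperature. Substrate with the coupled detection system and AmpLite Red followed, and after 20 min fluorescence was measured.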

[11] = qHTS Assay for Inhibitors of Fructose-1,6-bisphosphate Aldolase from Giardia Lamblia: Coupling assay counterscreen confirmation (AID 2795; active = well fitted inhibition curve with a large enough effect; note: % is set by controls: 0 for no effect and ±100 for the full control effect; nearly all actives have a fitted effect of over 55% in size); conditions: GAPDH coupling enzyme counterscreen, biochemical; series mostly up to 57.5 µM
Outline: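 Coupling-system counterscreen without aldolase: glyceraldehyde-3-phosphate coupling enzymes preincubated 10 min with compound (up to 57.5 uM final), then substrate and AmpLite Red detection added for 20 min at RT. Fluorescence read at 525/598 nm.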

[12] = biological target: Ubiquitin carboxyl-terminal hydrolase 1 (Homo sapiens) (UniProt O94782); experiment: Inhibitors of USP1/UAF1: Pilot qHTS (AID 504865; active = well fitted inhibition curve with a large enough effect;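 note: rhodamine fluorescence freed from ubiquitin-rhodamine substrate followed over time; top concentration of the series differs between compounds; % is set by controls: 0 for no effect and ±100 for the full control effect; nearly all actives have a fitted effect of over 35% in size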); conditions: purified USP1/UAF1, Ub-rhodamine cleavage fluorescence; series mostly up to 114 µM
Sequence of Ubiquitin carboxyl-terminal hydrolase 1 (Homo sapiens) (O94782 whole entry, looked up): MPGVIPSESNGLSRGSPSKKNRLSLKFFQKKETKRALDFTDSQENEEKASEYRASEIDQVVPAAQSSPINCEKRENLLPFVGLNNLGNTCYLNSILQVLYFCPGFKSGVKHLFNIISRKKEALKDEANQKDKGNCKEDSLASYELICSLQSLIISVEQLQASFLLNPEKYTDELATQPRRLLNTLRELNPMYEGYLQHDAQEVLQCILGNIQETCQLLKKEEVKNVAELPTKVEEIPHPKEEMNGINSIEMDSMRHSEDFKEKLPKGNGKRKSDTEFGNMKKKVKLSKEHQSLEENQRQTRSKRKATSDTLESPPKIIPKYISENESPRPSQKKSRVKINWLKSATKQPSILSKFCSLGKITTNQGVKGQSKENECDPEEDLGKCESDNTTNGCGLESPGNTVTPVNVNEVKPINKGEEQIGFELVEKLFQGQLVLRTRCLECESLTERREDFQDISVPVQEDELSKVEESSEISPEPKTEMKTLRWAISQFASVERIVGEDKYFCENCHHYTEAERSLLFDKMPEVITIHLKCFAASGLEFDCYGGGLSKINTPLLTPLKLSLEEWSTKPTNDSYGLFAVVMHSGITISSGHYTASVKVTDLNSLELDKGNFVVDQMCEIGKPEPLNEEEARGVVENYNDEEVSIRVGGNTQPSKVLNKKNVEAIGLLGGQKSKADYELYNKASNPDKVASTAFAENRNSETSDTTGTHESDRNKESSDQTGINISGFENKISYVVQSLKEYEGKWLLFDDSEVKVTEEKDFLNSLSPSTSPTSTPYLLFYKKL
Outline: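 USP1/UAF1 complex at 1 nM preincubated 15 min at room temperature with compound, then Ub-Rho substrate added at 150 nM final. Fluorescence (480/540 nm) read kinetically in 50 mM HEPES pH 7.8, 0.5 mM EDTA, 1 mM TCEP, 0.1 mg/ml BSA, 0.01% Tween-20.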

[13] = qHTS profiling for inhibitors of Plasmodium falciparum proliferation (AID 504749; active = well fitted inhibition curve with a large enough effect;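 note: 0% = DMSO vehicle and full inhibition = artemisinin control; nearly all actives have a fitted effect of over 60% in size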); conditions: P. falciparum in erythrocytes, SYBR Green DNA, 72 h, at 28.7 µM (top of the series)
Outline: (§1)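 P. falciparum-infected erythrocytes (0.3% parasitemia, 2.5% hematocrit) incubated with compound 72 h at 37 C, 5% CO2. Parasite DNA detected by SYBR Green after lysis, overnight at room temperature; normalised to 0.29 uM artemisinin and DMSO.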

[14] = test system: AS120; experiment: as above; conditions: P. falciparum in erythrocytes, SYBR Green DNA, 72 h; series mostly up to 28.7 µM
Outline: as §1

[15] = test system: CP192; experiment: as above; conditions: P. falciparum in erythrocytes, SYBR Green DNA, 72 h; series mostly up to 28.7 µM
Outline: as §1

[16] = test system: CP203; experiment: as above; conditions: P. falciparum in erythrocytes, SYBR Green DNA, 72 h; series mostly up to 28.7 µM
Outline: as §1

[17] = test system: PC49; experiment: as above; conditions: P. falciparum in erythrocytes, SYBR Green DNA, 72 h; series mostly up to 28.7 µM
Outline: as §1

[18] = test system: W2; experiment: as above; conditions: P. falciparum in erythrocytes, SYBR Green DNA, 72 h; series mostly up to 28.7 µM
Outline: as §1

[19] = at 7.69 µM (top of the series) unless noted

CN(C)S(=O)(=O)Nc1ccccn1
inactive: Potency [1] > 11.4 µM | activity change, negative = inhibition [2, 19] 2.01% | Potency [3] | activity change, negative = inhibition [4, 19] 17.9% | activity, negative = inhibition [5, 19] 8.85% | Potency [6] > 46 µM | Potency [7] > 9.22 µM | Potency [8] | Potency [9]

N[C@@](CC(=O)O)(Cc1ccccc1)C(=O)O
inactive: Potency [1] > 11.4 µM | activity change, negative = inhibition [2, 19] -6.1% | activity change, negative = inhibition [3] -13.4% [at 2.29 µM] | activity change, negative = inhibition [4, 19] 0.819% | activity, negative = inhibition [5, 19] 6.06% | Potency [6] > 46 µM | Potency [7] > 9.22 µM | Potency [8]

OCCNc1ncnc2c1ncn2[C@@H]1O[C@@H](CO)[C@H](O)[C@@H]1O
inactive: Potency [1] > 11.4 µM | activity change, negative = inhibition [2, 19] 3.21% | Potency [3] | activity change, negative = inhibition [4, 19] 9.99% | activity, negative = inhibition [5, 19] 25.8% | Potency [6] > 46 µM | Potency [7] > 9.22 µM | Potency [8]

Cc1ccc(C(=O)Nc2nnc(C3=COCCO3)o2)cc1C
inactive: outcome [10] | outcome [11]

COc1ccc2cc1Oc1ccc(cc1)C[C@H]1c3cc(c(OC)cc3CCN1C)Oc1c(OC)c(OC)cc3c1[C@@H](C2)N(C)CC3
inactive: Potency [1] > 11.4 µM | activity change, negative = inhibition ([2]; at 7.69 µM (top of the series)) -3.56% | activity change, negative = inhibition ([2]; at 17.2 µM (top of the series)) -5.15% | Potency [3] | activity, negative = inhibition ([5]; at 7.69 µM (top of the series)) -1.58% | activity, negative = inhibition ([5]; at 17.2 µM (top of the series)) -5.25% | Potency [6] > 20.6 µM and > 46 µM | Potency [7] > 20.6 µM and > 46 µM and > 9.22 µM | Potency [8] | Potency [9] | Potency [12]

CN(C)c1ccc(-c2cc(NCc3ccccc3)ncn2)cc1
active: Potency [3] 1 µM
inactive: Potency [1] > 11.4 µM | activity change, negative = inhibition [2, 19] -19.2% | activity change, negative = inhibition [4, 19] 12.6% | activity, negative = inhibition [5, 19] -7.24% | Potency [6] > 46 µM | Potency [7] > 46 µM | Potency [8] | Potency [9] | Potency [12]

CN(C)c1ccc(-c2nc(N3CCNCC3)c3ccccc3n2)cc1
inactive: Potency [1] > 11.4 µM | activity change, negative = inhibition [2, 19] -12.7% | activity change, negative = inhibition [4, 19] 5.32% | activity, negative = inhibition [5, 19] 23.9% | Potency [6] > 46 µM | Potency [7] > 46 µM | Potency [8] | Potency [12]
active: Potency [3] 10 µM

CC(C)(C)OC(=O)[C@H]([C@@H]1N[C@@H](C(=O)O)C(C)(C)S1)N1C(=O)c2ccccc2C1=O
inactive: Potency [1] > 11.4 µM | activity change, negative = inhibition [2, 19] -0.34% | activity change, negative = inhibition [3] -1.4% [at 2.29 µM] | activity change, negative = inhibition [4, 19] -5.29% | activity, negative = inhibition [5, 19] 3.62% | Potency [6] > 46 µM | Potency [7] > 9.22 µM | Potency [8]

CN(C)[C@H]1C(=O)C(C(=O)NCN2CCCC2)=C(O)[C@]2(O)C(=O)C3=C(O)c4c(O)cccc4[C@](C)(O)[C@H]3C[C@H]12
inactive: Potency [1] > 11.4 µM | activity change, negative = inhibition [2, 19] -4.67% | Potency [3] | activity change, negative = inhibition [4, 19] 6.5% | activity, negative = inhibition [5, 19] -11.7% | Potency [6] > 46 µM | Potency [7] > 9.22 µM | Potency [8] | Potency [9] | activity, negative = inhibition ([13]; parasite line A) 9.1% | activity, negative = inhibition ([13]; parasite line B) 1.72% | Potency [14] | Potency [15] | Potency [16] | Potency [17] | Potency [18]

Cc1cn([C@H]2C[C@H](N=[N+]=[N-])[C@H](CO)O2)c(=O)[nH]c1=O
inactive: Potency [1] > 11.4 µM | activity change, negative = inhibition ([2]; at 7.69 µM (top of the series)) 11.1% | activity change, negative = inhibition ([2]; at 38 µM (top of the series)) 1.21% | activity change, negative = inhibition ([4]; at 7.69 µM (top of the series)) 5.39% | activity change, negative = inhibition ([4]; at 38 µM (top of the series)) -4.43% | activity, negative = inhibition ([5]; at 7.69 µM (top of the series)) -1.74% | activity, negative = inhibition ([5]; at 38 µM (top of the series)) 22.1% | Potency [6] > 46 µM | Potency [7] > 46 µM and > 9.22 µM | Potency [8] | Potency [9] | Potency [12] | activity, negative = inhibition ([13]; parasite line A) 7.02% | activity, negative = inhibition ([13]; parasite line B) 2.08% | Potency [14] | Potency [15] | Potency [16] | Potency [17] | Potency [18]

N#CCCn1c(=O)c(-c2cccc(C#N)c2)nc2cnc(Oc3ccccc3)nc21
active: Potency [3] 20 µM
inactive: Potency [1] > 11.4 µM | activity change, negative = inhibition [2, 19] -17.5% | activity change, negative = inhibition [4, 19] -7.09% | activity, negative = inhibition [5, 19] -3.8% | Potency [6] > 9.22 µM | Potency [7] > 46 µM | Potency [8]

Cc1nnc(SCC2=C(C(=O)O)N3C(=O)C(NC(=O)Cn4nc(C)c(Cl)c4C)C3SC2)s1 (centres undefined)
inactive: outcome [11]

Cc1cc2nc3[nH]c4c(Cl)cc(Cl)cc4c3nc2cc1C
inactive: Potency [1] > 11.4 µM | activity change, negative = inhibition [2, 19] -14% | activity change, negative = inhibition [4, 19] 11.6% | activity, negative = inhibition [5, 19] -5.45% | Potency [6] > 46 µM | Potency [7] > 9.22 µM | Potency [8] | Potency [9]
active: Potency [3] 0.631 µM

O=C(NCc1cccnc1)[C@@H]1[C@@H](C(=O)O)[C@H]2CC[C@@H]1O2
inactive: Potency [1] > 11.4 µM | activity change, negative = inhibition [2, 19] 1.51% | Potency [3] | activity change, negative = inhibition [4, 19] 4.54% | activity, negative = inhibition [5, 19] 11.6% | Potency [6] > 46 µM | Potency [7] > 9.22 µM | Potency [8]

O=C(O)c1ccc(Nc2ccnc3cc(Cl)ccc23)cc1O
inactive: Potency [1] > 11.4 µM | activity change, negative = inhibition [2, 19] -7.31% | activity change, negative = inhibition [4, 19] 11.5% | activity, negative = inhibition [5, 19] -9.48% | Potency [6] > 46 µM | Potency [7] > 9.22 µM | Potency [8]
active: Potency [3] 3.98 µM
